Source: PubChem BioAssay (NCI)
Compounds without any hit were thinned out: in the full panel of roughly 83,000, 20% have a hit.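 Negative percent growth values reflect cell death: -40 means 40% of the cells present at the start died, and -100 means all died.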 Calls of active or inactive are those of the source. How the source made its calls: active means growth percent below 10; inactive means the rest.

What was measured:
Assay in all cases: NCI-60 one-dose screen, 48 h (100 = growth as untreated, 0 = no growth, -100 = all killed)
Settings in all cases: 10 µM unless noted
RPMI-8226 leukemia = tested on: RPMI-8226 leukemia
OVCAR-8 ovarian = tested on: OVCAR-8 ovarian
OVCAR-5 ovarian = tested on: OVCAR-5 ovarian
OVCAR-4 ovarian = tested on: OVCAR-4 ovarian
SK-OV-3 ovarian = tested on: SK-OV-3 ovarian
OVCAR-3 ovarian = tested on: OVCAR-3 ovarian
HS 578T breast = tested on: HS 578T breast
NCI/ADR-RES ovarian = tested on: NCI/ADR-RES ovarian
T-47D breast = tested on: T-47D breast
IGROV1 ovarian = tested on: IGROV1 ovarian

Measured: growth

O=C(O)C(=O)O
inactive: RPMI-8226 leukemia 94.4% | OVCAR-8 ovarian 75.8% | OVCAR-5 ovarian 56.8% | OVCAR-4 ovarian 99.8% | SK-OV-3 ovarian 95.7% | OVCAR-3 ovarian 114% | HS 578T breast 100% | T-47D breast 94.4%
active: NCI/ADR-RES ovarian -36.5%

CN(C)c1ccc2c(c1)/C(=N/O)c1ccccc1-2
inactive: RPMI-8226 leukemia 107% | OVCAR-8 ovarian 97.6% | OVCAR-5 ovarian 96.2% | OVCAR-4 ovarian 82.6% | SK-OV-3 ovarian 90.1% | OVCAR-3 ovarian 93.4% | HS 578T breast 36.4% | T-47D breast 85.5%

CCOC(=O)/C=C(/C)Sc1cc(O)c2ccccc2c1O
inactive: RPMI-8226 leukemia 40.7% | OVCAR-8 ovarian 24.3% | OVCAR-5 ovarian 93% | OVCAR-4 ovarian 51.1% | OVCAR-3 ovarian 13.4% | T-47D breast 36.8%
active: SK-OV-3 ovarian 6.27% | HS 578T breast -28.2%

Nc1cc(Cl)c(S(N)(=O)=O)cc1S(N)(=O)=O
inactive: RPMI-8226 leukemia 122% | OVCAR-8 ovarian 115% | OVCAR-5 ovarian 102% | OVCAR-4 ovarian 96.6% | SK-OV-3 ovarian 117% | OVCAR-3 ovarian 137% | HS 578T breast 106% | NCI/ADR-RES ovarian 35.1% | T-47D breast 117%

CCN(CC)CCOc1ccc(C2=C(c3ccccc3)CCc3cc(OC)ccc32)cc1
inactive: OVCAR-8 ovarian 46.6% | OVCAR-5 ovarian 22.2% | OVCAR-4 ovarian 52.3% | SK-OV-3 ovarian 68.9% | OVCAR-3 ovarian 12.7% | T-47D breast 25%
active: RPMI-8226 leukemia -64.7% | HS 578T breast -6.19%

CC(=O)Nc1ccc2c(c1)Cc1c(F)c(F)c(F)c(F)c1-2
active: NCI/ADR-RES ovarian -39.9%
inactive: RPMI-8226 leukemia 22.5% | OVCAR-8 ovarian 79.6% | OVCAR-5 ovarian 44.1% | OVCAR-4 ovarian 85.7% | SK-OV-3 ovarian 113% | OVCAR-3 ovarian 105% | HS 578T breast 96.6% | T-47D breast 85.6%

O=C1Nc2ccccc2C12Nc1cc(Cl)ccc1S2 (centres undefined)
inactive: RPMI-8226 leukemia 42% | OVCAR-8 ovarian 104% | OVCAR-5 ovarian 104% | OVCAR-4 ovarian 70.4% | SK-OV-3 ovarian 70.9% | OVCAR-3 ovarian 76.3% | HS 578T breast 135% | T-47D breast 42.4%

Cn1c(N)c(N=O)c(=O)[nH]c1=O
inactive: RPMI-8226 leukemia 83.9% | OVCAR-8 ovarian 104% | OVCAR-5 ovarian 106% | SK-OV-3 ovarian 115% | IGROV1 ovarian 107% | OVCAR-3 ovarian 112% | HS 578T breast 99.8% | NCI/ADR-RES ovarian 103% | T-47D breast 98%

CC(=O)NCCSC(=O)C(=O)SCCNC(C)=O
inactive: RPMI-8226 leukemia 102% | OVCAR-8 ovarian 112% | OVCAR-5 ovarian 95.8% | OVCAR-4 ovarian 103% | SK-OV-3 ovarian 114% | OVCAR-3 ovarian 115% | HS 578T breast 119% | T-47D breast 105%

CSc1ccc2c(c1)N(CCC1CCCCN1C)c1ccccc1S2 (centres undefined)
inactive: RPMI-8226 leukemia 26.3% | OVCAR-8 ovarian 69.9% | OVCAR-4 ovarian 64% | SK-OV-3 ovarian 81% | IGROV1 ovarian 36.4% | OVCAR-3 ovarian 92.3% | HS 578T breast 47.6%

Cc1cc(C(C)(C)C)cc(C)c1CC1=NCCN1
inactive: RPMI-8226 leukemia 114% | OVCAR-8 ovarian 107% | OVCAR-4 ovarian 117% | SK-OV-3 ovarian 124% | IGROV1 ovarian 108% | OVCAR-3 ovarian 112% | HS 578T breast 102%

Nc1nc2ncc(CCNc3ccc(C(=O)NC(CCC(=O)O)C(=O)O)cc3)nc2c(=O)[nH]1 (centres undefined)
inactive: RPMI-8226 leukemia 112% | OVCAR-8 ovarian 108% | OVCAR-5 ovarian 90.1% | OVCAR-4 ovarian 104% | SK-OV-3 ovarian 110% | HS 578T breast 101% | T-47D breast 115%

COc1ccc(-c2c(N)noc2-c2cc(OC)c3c(c2)OCCO3)cc1
active: SK-OV-3 ovarian 8.57% | OVCAR-3 ovarian -24.2% | NCI/ADR-RES ovarian -5.69%
inactive: RPMI-8226 leukemia 16% | OVCAR-8 ovarian 24.3% | OVCAR-5 ovarian 36.5% | IGROV1 ovarian 24.8% | HS 578T breast 25.9% | T-47D breast 63.7%

CCOC(=O)C(Cc1ccccc1)(C(=O)OCC)C(Br)C(=O)c1ccccc1 (centres undefined)
inactive: OVCAR-8 ovarian 81.4% | OVCAR-5 ovarian 98.1% | OVCAR-4 ovarian 39.8% | SK-OV-3 ovarian 92.2% | IGROV1 ovarian 75.1% | OVCAR-3 ovarian 61.3% | HS 578T breast 83.1% | NCI/ADR-RES ovarian 85.1%

CCCCC(C#N)C(N)=O (centres undefined)
inactive: RPMI-8226 leukemia 102% | OVCAR-5 ovarian 106% | OVCAR-4 ovarian 107% | SK-OV-3 ovarian 98.1% | IGROV1 ovarian 113% | OVCAR-3 ovarian 108% | HS 578T breast 101% | T-47D breast 100%

CC(C)COCC(CN(Cc1ccccc1)c1ccccc1)N1CCCC1 (centres undefined)
inactive: RPMI-8226 leukemia 46.4% | OVCAR-4 ovarian 49.9% | SK-OV-3 ovarian 74.9% | IGROV1 ovarian 53.3% | OVCAR-3 ovarian 72.4% | HS 578T breast 81.6% | NCI/ADR-RES ovarian 65.2% | T-47D breast 66.1%

OC(c1cc(C(F)(F)F)nc2c(C(F)(F)F)cccc12)C1CCCCN1 (centres undefined)
inactive: RPMI-8226 leukemia 80% | OVCAR-4 ovarian 56.7% | SK-OV-3 ovarian 78.7% | IGROV1 ovarian 44.7% | OVCAR-3 ovarian 73.7% | HS 578T breast 62.4% | NCI/ADR-RES ovarian 50.5% | T-47D breast 75.2%

CC1CC(C)/C(=N/NC(N)=O)C(C(O)CC2CCC(=O)NC2=O)C1 (centres undefined)
inactive: RPMI-8226 leukemia 50.4% | OVCAR-5 ovarian 52.1% | OVCAR-4 ovarian 57.7% | SK-OV-3 ovarian 49.2% | IGROV1 ovarian 30.1% | OVCAR-3 ovarian 53.6% | HS 578T breast 10% | NCI/ADR-RES ovarian 42.6% | T-47D breast 42.5%

CO[C@H]1/C=C/O[C@@]2(C)Oc3c(C)c(O)c4c(O)c(c(/C=N/N5CCN(C)CC5)c(O)c4c3C2=O)NC(=O)/C(C)=C\C=C\C(C)[C@H](O)[C@@H](C)[C@@H](O)[C@@H](C)[C@@H](OC(C)=O)[C@@H]1C (some centres undefined)
inactive: RPMI-8226 leukemia 108% | OVCAR-8 ovarian 100% | OVCAR-4 ovarian 103% | SK-OV-3 ovarian 113% | IGROV1 ovarian 105% | OVCAR-3 ovarian 107% | HS 578T breast 109% | NCI/ADR-RES ovarian 105% | T-47D breast 107%

Cc1c(C(N)=O)sc2c1C(=O)N(Cc1ccccc1)C1=NN=C(c3ccc(Cl)cc3)CN12
inactive: OVCAR-8 ovarian 18.1% | OVCAR-5 ovarian 57.2% | OVCAR-4 ovarian 48.6% | SK-OV-3 ovarian 58.5% | IGROV1 ovarian 42.6% | OVCAR-3 ovarian 31.5% | HS 578T breast 78.2% | T-47D breast 63.4%
active: NCI/ADR-RES ovarian 9.99%

O=C(Nc1ccc(Cl)cc1)Nc1ccc(Nc2nncc3ccccc23)cc1
inactive: OVCAR-8 ovarian 18.2% | OVCAR-5 ovarian 85.6% | OVCAR-4 ovarian 11.1% | SK-OV-3 ovarian 38.2% | IGROV1 ovarian 39.7% | OVCAR-3 ovarian 17.6% | HS 578T breast 58.3% | NCI/ADR-RES ovarian 36.2%
active: T-47D breast -6.32%

COc1ccc(/C=N/NC(=O)c2ccc(S(C)(=O)=O)cc2)cc1OC
inactive: RPMI-8226 leukemia 97.1% | OVCAR-5 ovarian 111% | OVCAR-4 ovarian 96.2% | SK-OV-3 ovarian 102% | IGROV1 ovarian 109% | OVCAR-3 ovarian 108% | HS 578T breast 102% | NCI/ADR-RES ovarian 108% | T-47D breast 96.6%

COc1ccc2nc(NC(=O)c3cc(-c4ccc(F)cc4)n4nc(-c5ccccc5)cc4n3)sc2c1
inactive: OVCAR-8 ovarian 53.5% | OVCAR-5 ovarian 85.6% | OVCAR-4 ovarian 59.1% | SK-OV-3 ovarian 67.6% | IGROV1 ovarian 101% | OVCAR-3 ovarian 67.9% | HS 578T breast 79.9% | NCI/ADR-RES ovarian 70.9% | T-47D breast 89.5%

CCCCOc1ccc(C(C)(C)c2ccc(OCCCC)cc2)cc1
inactive: RPMI-8226 leukemia 91% | OVCAR-5 ovarian 109% | OVCAR-4 ovarian 108% | SK-OV-3 ovarian 94.6% | IGROV1 ovarian 103% | OVCAR-3 ovarian 106% | HS 578T breast 105% | NCI/ADR-RES ovarian 101% | T-47D breast 90.2%

CCCCCCCC/C=C/CCCCCCCC1=NC(C)(C)CN1CCO
inactive: OVCAR-8 ovarian 45% | OVCAR-5 ovarian 87.3% | OVCAR-4 ovarian 52.3% | SK-OV-3 ovarian 78.6% | OVCAR-3 ovarian 32.8% | HS 578T breast 35.1% | NCI/ADR-RES ovarian 77.3%
active: IGROV1 ovarian -40.5% | T-47D breast 0.508%

Cc1cccc(Cl)c1NC(=O)c1ccc2nc(NC(=O)NC3CC(C)(C)NC(C)(C)C3)sc2c1
inactive: RPMI-8226 leukemia 87.1% | OVCAR-5 ovarian 78% | OVCAR-4 ovarian 95.3% | SK-OV-3 ovarian 76.3% | IGROV1 ovarian 65.2% | OVCAR-3 ovarian 99.7% | HS 578T breast 30.8% | NCI/ADR-RES ovarian 118% | T-47D breast 54%

Fc1ccc(-c2nc(Nc3ccc(-c4nc5ccccc5[nH]4)cc3)nc(N3CCOCC3)n2)cc1
active: OVCAR-8 ovarian -73.8% | OVCAR-5 ovarian -74.7% | OVCAR-4 ovarian -73.9% | SK-OV-3 ovarian -89.9% | IGROV1 ovarian -71.2% | OVCAR-3 ovarian -95.6% | HS 578T breast -40.3% | NCI/ADR-RES ovarian -87.5% | T-47D breast -64.8%

CCC1=C(c2ccc(OC)cc2)C(C)(C)Oc2cc(O)c(CN3CCCC3)cc21
inactive: OVCAR-8 ovarian 95.4% | OVCAR-5 ovarian 81.9% | OVCAR-4 ovarian 99.3% | SK-OV-3 ovarian 89.2% | IGROV1 ovarian 87.1% | OVCAR-3 ovarian 83.4% | HS 578T breast 86% | NCI/ADR-RES ovarian 84.6% | T-47D breast 68.2%

O=C(/C(=C/c1ccc([N+](=O)[O-])cc1)c1ccccc1)c1ccccc1
inactive: OVCAR-5 ovarian 76.3% | OVCAR-4 ovarian 57.8% | SK-OV-3 ovarian 92.7% | IGROV1 ovarian 74.1% | OVCAR-3 ovarian 16.4% | HS 578T breast 57.9% | NCI/ADR-RES ovarian 46.5% | T-47D breast 72%
active: OVCAR-8 ovarian 8.51%

CC(c1ccccn1)C(C)(O)C(C)c1ccccn1 (centres undefined)
inactive: OVCAR-8 ovarian 101% | OVCAR-5 ovarian 98% | OVCAR-4 ovarian 112% | SK-OV-3 ovarian 114% | IGROV1 ovarian 112% | OVCAR-3 ovarian 106% | HS 578T breast 104% | NCI/ADR-RES ovarian 107% | T-47D breast 118%

CN1C(=O)/C(=C/c2nc(-c3cccc(F)c3)n3ccccc23)c2ccccc21
inactive: OVCAR-8 ovarian 34.9% | OVCAR-5 ovarian 100% | OVCAR-4 ovarian 41.9% | SK-OV-3 ovarian 66.6% | OVCAR-3 ovarian 60.6% | HS 578T breast 33% | NCI/ADR-RES ovarian 66.4% | T-47D breast 50.1%
active: IGROV1 ovarian 7.47%
